Measurements as given in the GenesisPotency data set.
Among all 290,000 compounds or so, about 3,000 (1%) were called active. This is one part of a sample in which actives are shown more often than they occur. Cut-off read from the data, not from the text of the source: active = inhibition mostly above about 36% (no sharp cut-off); inactive = mostly below about 34%.

What follows are compounds tested against T1, Nucleotide-binding oligomerization domain-containing protein 1, Homo sapiens (UniProt Q9Y239) (assay: inhibition of NOD1-driven NF-kB reporter – cell-based, luminescence, uHTS, primary screen (AID 1578)).
T1 sequence (whole entry): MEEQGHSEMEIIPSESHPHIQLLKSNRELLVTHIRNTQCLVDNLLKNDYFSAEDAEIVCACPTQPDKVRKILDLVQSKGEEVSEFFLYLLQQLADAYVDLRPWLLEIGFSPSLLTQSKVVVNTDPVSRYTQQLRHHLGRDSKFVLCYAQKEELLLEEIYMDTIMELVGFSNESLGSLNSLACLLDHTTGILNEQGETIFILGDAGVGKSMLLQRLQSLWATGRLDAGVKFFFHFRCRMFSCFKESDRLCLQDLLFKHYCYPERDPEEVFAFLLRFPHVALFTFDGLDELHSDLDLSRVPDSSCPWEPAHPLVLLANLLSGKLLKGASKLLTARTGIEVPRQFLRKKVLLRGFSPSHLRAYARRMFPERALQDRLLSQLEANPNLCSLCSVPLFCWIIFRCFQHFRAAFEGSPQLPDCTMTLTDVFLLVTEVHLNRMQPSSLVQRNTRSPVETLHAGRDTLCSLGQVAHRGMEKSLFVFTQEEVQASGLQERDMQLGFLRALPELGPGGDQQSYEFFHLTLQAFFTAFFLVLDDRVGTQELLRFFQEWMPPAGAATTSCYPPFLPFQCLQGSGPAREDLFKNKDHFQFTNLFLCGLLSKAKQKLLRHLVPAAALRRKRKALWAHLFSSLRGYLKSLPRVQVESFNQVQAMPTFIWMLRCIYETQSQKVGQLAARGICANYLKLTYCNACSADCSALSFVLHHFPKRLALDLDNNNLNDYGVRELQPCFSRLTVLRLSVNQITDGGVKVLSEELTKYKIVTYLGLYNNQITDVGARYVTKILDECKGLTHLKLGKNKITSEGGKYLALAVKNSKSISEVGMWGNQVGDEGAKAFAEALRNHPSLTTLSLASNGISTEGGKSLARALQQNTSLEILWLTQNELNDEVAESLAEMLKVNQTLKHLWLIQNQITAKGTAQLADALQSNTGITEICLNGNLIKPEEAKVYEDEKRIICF

Row | Compound | outcome
1 | COc1ccccc1-c1cc(C(F)(F)F)nc(S(=O)(=O)CCCC(=O)Nc2cccnc2Cl)n1 | active
2 | O=c1c2cc(Cl)ccc2nc(-c2ccc(Cl)c(Cl)c2)n1O | active
3 | CCOc1ccc(Nc2nc(N)nc(CCl)n2)cc1 | active
4 | O=C1CCC2S/C(=C/Nc3ccc(C(F)(F)F)cc3)C(=O)N12 (stereo not drawn) | active
5 | C(=N\Nc1nc2ccccc2s1)/c1ccccn1 | active
6 | COc1cccc(-n2nnnc2S(C)(=O)=O)c1 | active
7 | COc1ccc(N(C(=O)CCl)C(C(=O)NC2CCCCC2)c2cccnc2)cc1 (stereo not drawn) | active
8 | COc1cccc(NC(=O)CN(C)CC(=O)Nc2ccc(C)c([N+](=O)[O-])c2)c1 | active
9 | c1ccc(CN2CCN(c3ncnc4c3[nH]c3ccccc34)CC2)cc1 | active
10 | C/C(=N\NC(=O)c1ccc(Cl)c(Cl)c1)c1ccccn1 | active
11 | COC(=O)c1sc(NC(=O)c2cc(-c3ccccc3)nc3ccccc23)c(C#N)c1C | active
12 | Nc1c(Cl)ncnc1N/N=C/c1ccccn1 | active
13 | CCOc1ccc2nc(NC(=O)c3ccccn3)sc2c1 | active
14 | Cc1ccc(NC(=O)/C=C/c2ccc([N+](=O)[O-])s2)c(C)c1 | active
15 | COc1ccc(NC(=O)/C(Cl)=C(/Cl)S(=O)(=O)Cc2ccccc2)cn1 | active
16 | CCC(C)Cn1c([O-])cc2nn(-c3nc4ccccc4s3)c(=O)c-2c1C.[Na+] (stereo not drawn) | active
17 | O=C(OCn1ncc(Br)c(Br)c1=O)c1c(F)cccc1F | active
18 | CC(=O)c1cccc(NS(=O)(=O)c2ccc(-c3cnc(C4CC4)o3)cc2)c1 | active
19 | O=C(Nc1nnc(-c2ccccc2Cl)o1)c1ccc(S(=O)(=O)N2CCCCCC2)cc1 | active
20 | Cc1csc2ncnc(N3CCN(C(=S)Nc4ccc(C(F)(F)F)cc4)CC3)c12 | active
21 | c1ccc(N2CCN(c3ncnc4sc5c(c34)CCC5)CC2)cc1 | active
22 | Cc1cccc(CSc2cccc3cccnc23)c1 | active
23 | COc1ccccc1CN(Cc1nc2ccccc2c(=O)[nH]1)S(=O)(=O)c1ccc2ccccc2c1 | active
24 | Cc1csc2ncnc(N3CCN(C(=S)Nc4ccc(F)cc4F)CC3)c12 | active
25 | CC1=CC(C)(C)Nc2ccc(OC(=O)CN3C(=O)CCC3=O)cc21 | active
26 | O=C(Nc1nccs1)c1sc2cc(Cl)ccc2c1Cl | active
27 | CCCn1c(SCC(=O)Nc2nc3c(s2)CCCC3)nc2c1c(=O)n(C)c(=O)n2C | active

Row | Compound | outcome
28 | O=C(Nc1nnc(-c2ccco2)o1)c1ccc2ccccc2c1 | active
29 | COc1ccc(Br)cc1/C=C/C(=O)c1ccc(NC(C)=O)cc1 | active
30 | O=C(NCc1cccnc1)/C(=C\c1ccc(-c2cccc(Cl)c2)o1)S(=O)(=O)c1ccccc1 | active
31 | COc1ccc(CCNc2ncnc3c2oc2ccccc23)cc1OC.Cl | active
32 | COc1ccc(-n2cnc3ccccc32)cc1 | active
33 | Cn1c(=O)[nH]c(=O)c2c1nc(N1CCC(Cc3ccccc3)CC1)n2Cc1ccccc1 | active
34 | CCCCCCc1cc2cc(S(=O)(=O)c3ccc(Cl)cc3)c(=O)oc2cc1O | active
35 | O=C(NCc1ccco1)c1sc(=S)n2c1[nH]c(=O)c1ccccc12 | active
36 | COc1cccc(N2CCN(c3ncnc4c3[nH]c3ccccc34)CC2C)c1 (stereo not drawn) | active
37 | C=CCSc1nc2ccccc2n1C(=O)/C=C/c1ccc(OC)c(OC)c1 | active
38 | Cc1cnc(NC(=O)C2CC(=O)N(c3cccc(Cl)c3)C2)s1 (stereo not drawn) | active
39 | CC(=O)c1cccc(NC(=O)/C=C/c2ccc([N+](=O)[O-])s2)c1 | active
40 | COc1ccccc1C(=O)Nc1nc2ccccc2s1 | active
41 | Cc1ccc(OCC(=O)c2cc(C)n(Cc3ccco3)c2C)c([N+](=O)[O-])n1 | active
42 | Cc1ccc2c(c1)[nH]c1c(N3CCN(Cc4ccccc4)CC3)ncnc12 | active
43 | O=c1oc2ccc(Br)cc2cc1S(=O)(=O)c1ccc(F)cc1 | active
44 | CCN(CC)S(=O)(=O)c1ccc(Oc2ccc(S(=O)(=O)N(CC)CC)cc2)cc1 | active
45 | Cc1csc2ncnc(N3CCN(S(=O)(=O)c4cccc(C(F)(F)F)c4)CC3)c12 | active
46 | COCC1CCN(C(=O)c2cc(COc3cccc4cnccc34)on2)CC1 | active
47 | COc1ccccc1-c1nnc(Nc2nc3c(OC)cccc3s2)o1 | active
48 | CC1=C(C(=O)OCc2ccc3c(c2)OCO3)C(c2ccccc2)NC(=O)N1 (stereo not drawn) | active
49 | O=C(NCC1CCN(Cc2ccc(Cl)cc2)CC1)C1CCCN(c2ncnc3c2nc2n3CCCCC2)C1 (stereo not drawn) | active
50 | Cc1ccc2c(C(=O)CCl)c(C)[nH]c2c1 | active
51 | COc1ccc(Nc2cc(Nc3cc(OC)c(OC)c(OC)c3)ncn2)cc1 | active
52 | CN(c1ccccc1)S(=O)(=O)c1ccc(C(=O)Nc2nnc(-c3ccc(F)cc3)o2)cc1 | active
53 | COc1ccc(C2C(O)C(c3c[nH]c4ccccc34)=NN2C(=O)CCl)cc1 (stereo not drawn) | active
